# Experimental data: the supplement of paper PMC6992640
# ± gives the standard deviation of the averaged measurements.
# How the values were obtained:
# Assay in all cases: cell viability (% of vehicle); higher = less cytotoxic
# Conditions in all cases: 10 µM; 72 h
# [1] = test system: HCI01 (cells of a triple-negative basal-like breast cancer xenograft)
# [2] = test system: HCI03 (cells of an ER-positive luminal breast cancer xenograft)
# [3] = test system: HCI09 (cells of a triple-negative luminal androgen receptor type breast cancer xenograft)
# [4] = test system: HCI11 (cells of an ER-positive luminal breast cancer xenograft)
# [5] = test system: HCI13 (cells of an ER-positive luminal breast cancer xenograft)
# [6] = test system: HCI16 (cells of a triple-negative basal-like breast cancer xenograft)
# [7] = test system: UCD52 (cells of a triple-negative basal-like breast cancer xenograft)
# [8] = test system: WHIM2 (cells of a triple-negative basal-like breast cancer xenograft)
# [9] = test system: WHIM30 (cells of a triple-negative basal-like breast cancer xenograft)
# 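Note: PDX cells carrying CMV promoter-driven luciferase, viability read as total photon flux per second by IVIS imaging following D-luciferin, vehicle control 0.1% DMSO.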
SMILES,cell viability [1],cell viability [2],cell viability [3],cell viability [4],cell viability [5],cell viability [6],cell viability [7],cell viability [8],cell viability [9]
CCCC1CC(C(=O)NC(C(C)Cl)C2OC(SC)C(OP(=O)(O)O)C(O)C2O)N(C)C1 (stereo not given) [Clindamycin Phosphate],140 ± 73,112,75.6 ± 25,96.6,86.2 ± 30,89.1,73.2 ± 16,92.7 ± 20,83.5 ± 1.4
OC[C@@H](O)[C@@H](O)[C@H](O)[C@H](O)CO [D-Mannitol],74.7 ± 26,95.7,93.1 ± 16,83.2,88.7 ± 6.7,114,74 ± 2.5,97.5 ± 16,115 ± 6.2
Cl.O=C1OC(CN2CCOCC2)CN1N=Cc1ccc([N+](=O)[O-])o1 (stereo not given) [Furaltadone HCl],75.8 ± 23,153,46.7 ± 22,63.7,94.2 ± 14,97,135 ± 13,42.7 ± 10,96 ± 4.8
CCOC(=O)c1ccc(N)cc1 [Benzocaine],144 ± 13,87.2,115 ± 14,117,79.8 ± 1.6,134,117 ± 8.3,142 ± 12,140 ± 10
CCC1(O)CC2CN(CCc3c([nH]c4ccccc34)C(C(=O)OC)(c3cc4c(cc3OC)N(C)C3C(O)(C(=O)OC)C(OC(C)=O)C5(CC)C=CCN6CCC43C65)C2)C1.O=S(=O)(O)O (stereo not given) [Vinblastine sulfate],127 ± 23,88.5,61 ± 26,102,40.1 ± 2.1,144,80.3 ± 1.4,76.8 ± 13,102 ± 19
CC(=O)OC1CC2CCC3C(CCC4(C)C3CC([N+]3(C)CCCCC3)C4OC(C)=O)C2(C)CC1N1CCCCC1.[Br-] (stereo not given) [Vecuronium Bromide],84.7 ± 11,146,90.5 ± 0.71,105,110 ± 14,93.9,87.7 ± 8.1,80.9 ± 7.3,155 ± 3.4
C=C1CCN(C(C)C(O)(Cn2cncn2)c2ccc(F)cc2F)CC1 (stereo not given) [Efinaconazole],119 ± 22,148,83.3 ± 19,91.5,126 ± 8.9,165,85.4 ± 5.2,95.9 ± 5.9,161 ± 25
NC(N)=NS(=O)(=O)c1ccc(N)cc1 [Sulfaguanidine],99.8 ± 16,135,88.6 ± 12,86.1,108 ± 7.2,135,85.4 ± 6.9,116 ± 6.5,118 ± 2.4
CCCCCCNC(=O)n1cc(F)c(=O)[nH]c1=O [Carmofur],110 ± 5.8,103,67.7 ± 9.4,131,80.9 ± 6.8,108,109 ± 41,92.5 ± 38,120 ± 17
CCOC(=O)C1=C(C)NC(C)=C(C(=O)OCC)C1c1ccccc1C=CC(=O)OC(C)(C)C [Lacidipine],107.7 ± 0.7,98.1,86.5 ± 9.8,110,88.7 ± 2.9,85.7,77.1 ± 6.1,99.8 ± 1.2,133 ± 3.9
CCc1ccc(CCOc2ccc(CC3SC(=O)NC3=O)cc2)nc1.Cl (stereo not given) [Pioglitazone HCl],119 ± 6.9,129,93.7 ± 19,125,126 ± 2,102,116 ± 11,116 ± 13,182 ± 40
CN(C)CC(c1ccc(O)cc1)C1(O)CCCCC1.O.O=C(O)CCC(=O)O (stereo not given) [Desvenlafaxine Succinate],91 ± 6.9,153,107 ± 13,92.6,110 ± 9.4,129,92.4 ± 9.8,105 ± 10,133 ± 2.2
CC(C)OC(=O)C(C)NP(=O)(OCC1OC(n2ccc(=O)[nH]c2=O)C(C)(F)C1O)Oc1ccccc1 (stereo not given),85.3 ± 7.8,103,79.3 ± 11,79.5,82.5 ± 5.5,141,84.26 ± 0.3,104 ± 7,120 ± 5
COc1cc2ncnc(Nc3ccc(F)c(Cl)c3)c2cc1OCCCN1CCOCC1 [Gefitinib (ZD1839)],95.6 ± 51,55.3,77.9 ± 22,110,63.3 ± 1.6,94.8,52.2 ± 1.3,47.8 ± 2.2,128.3 ± 1.1
CCC1OC(=O)C(C)C(OC2CC(C)(OC)C(O)C(C)O2)C(C)C(OC2OC(C)CC(N(C)C)C2O)C(C)(O)CC(C)C2NC(COCCOC)OC(C2C)C1(C)O (stereo not given) [Dirithromycin],143 ± 72,117,89.5 ± 16,94,76.3 ± 11,103,81.8 ± 15,90.6 ± 12,92.4 ± 3.8
Nc1cccc2c1C(=O)N(C1CCC(=O)NC1=O)C2=O (stereo not given) [Pomalidomide (CC-4047)],122 ± 2,126,87.9 ± 2.9,108,91.9 ± 8.8,103,104 ± 3.8,73.9 ± 5.1,133.9 ± 0.79
COc1cc2nc(N3CCN(C(=O)C4COc5ccccc5O4)CC3)nc(N)c2cc1OC.CS(=O)(=O)O (stereo not given) [Doxazosin Mesylate],116.9 ± 0.43,94.7,73.2 ± 34,83.3,103 ± 15,123,92.4 ± 14,62.6 ± 10,117 ± 13
COc1c2occc2cc2ccc(=O)oc12 [8-Methoxypsoralen],116 ± 17,147,99.5 ± 6.5,104,121 ± 13,122,106.6 ± 0.24,101 ± 17,97.9 ± 1.8
Nc1ccn(CC(CO)OCP(=O)(O)O)c(=O)n1.O.O (stereo not given) [Cidofovir dihydrate],120 ± 9.9,136,109 ± 42,94.7,152 ± 12,96.8,88 ± 0.94,97 ± 24,81 ± 1.9
CCc1ccc(CCOc2ccc(CC3SC(=O)NC3=O)cc2)nc1 (stereo not given) [Pioglitazone],93 ± 44,118,123 ± 30,104,135 ± 16,133,106 ± 8.1,106 ± 21,171 ± 1.9
